In PubChem BioAssay (NCATS) one finds Potency data, which are given here for 37 compounds.

Inconclusive results are not listed. Entries that show only a call come without a potency. Calls of active or inactive are those of the source. Calls come from the whole dose curve; as a rule, active = well fitted inhibition curve with a large enough effect; inconclusive = small, poorly fitted or top-dose-only effect; inactive = flat fitted curve, though single readings scatter.
Potency is the fitted concentration of half-maximal effect.

The nature of the test: Primary qHTS for inhibitors of nuclear receptor binding SET domain protein 2 (NSD2) in an isogenic RCH-ACV NSD2 p.E1099K mutant (9B) (AID 1645876). Note: nearly all actives have a fitted effect of over 70% in size. The conditions noted are these: RCH-ACV (leukaemia line) NSD2 E1099K (9B) viability, CellTiter-Glo, 72 h; series mostly up to 44.9 µM. (In general: Quantitative high-throughput screening tests each substance at several concentrations.)
On to `CCOC(=O)O[C@]1(C(=O)OCCl)CC[C@H]2[C@@H]3CCC4=CC(=O)C=C[C@]4(C)[C@H]3[C@@H](O)C[C@@]21C`, for which the Potency entry was “inactive”.

Take `CCC(C(=O)NC(=O)NC(C)=O)c1ccccc1` (configuration not stated): the Potency entry is “inactive”.

`NS(=O)(=O)c1cc2c(cc1Cl)CN(C1CCCCC1)C2=O`: the Potency entry was “inactive”.

In the case of `Nc1ncnc2c1ncn2Cc1c(F)cccc1Cl`, the Potency entry was “inactive”.

On to `OCc1c[nH]c2ccccc12`, for which the Potency was 24.3 µM (active).

Turning to `CN(C(=O)C(Cl)Cl)c1ccc(OC(=O)c2ccco2)cc1`, the Potency entry was “inactive”.

Consider `C[C@@]12CCC[C@H]1[C@@H]1CC[C@H]3C[C@@H](O)CC[C@]3(C)[C@H]1CC2`, for which the Potency result is “inactive”.

With `CCCOc1ccc2c(c1)CC[C@@H]1[C@@H]2CC[C@]2(C)C(OC)CC[C@@H]12` (some centres not stated), the Potency entry is “inactive”.

As to `Cc1cccc(N(C)C(=S)Oc2ccc3c(c2)C2CCC3C2)c1` (configuration not stated), the Potency result is “inactive”.

Regarding `C=CCOc1cc(Cl)ccc1C(=O)NCCN(CC)CC`, the Potency entry is “inactive”.

For `CCCCCCOC(=O)NC(=N)c1ccc(NCc2nc3cc(C(=O)N(CCC(=O)OCC)c4ccccn4)ccc3n2C)cc1`, the Potency is 18.6 µM (active).

In the case of `CN1CCC(=C2c3ccccc3CCc3cccnc32)CC1`, the Potency entry was “inactive”.

As for `CCOc1ncc(F)c(=O)[nH]1`, the Potency entry was “inactive”.

As to `CC(C)NC(=O)c1ccc(C=O)cc1`, the Potency entry is “inactive”.

With `CCOC(=O)NNc1nncc2ccccc12`, the Potency result was “inactive”.

For the compound `O=C1CC2(CCCC2)CC(=O)N1CCNCC1COc2ccccc2O1` (configuration not stated), the Potency entry is “inactive”.

Consider `COC(=O)c1c(Cl)c(Cl)c(C(=O)OC)c(Cl)c1Cl`, for which the Potency result is “inactive”.

`CC(=O)/C=C/C=C1/C2CCC(C2)C1(C)C` (configuration not stated): the Potency entry was “inactive”.

Consider `CCCC(=O)O[C@]1(C(=O)COC(=O)CC)CC[C@H]2[C@@H]3CCC4=CC(=O)CC[C@]4(C)[C@H]3[C@@H](O)C[C@@]21C`, for which the Potency entry was “inactive”.

For `CC[N+](CC)(CC)CCOC(=O)C(C1CCCC1)C1CCCC1`, the Potency is 21.1 µM (active).

Regarding `Cc1ncc(CO)c(CO)c1O`, the Potency result was “inactive”.

Consider `COC(=O)c1cc(Cl)ccc1OC`, for which the Potency result was “inactive”.

Take `CC(C)(C)C(=O)OCOC(=O)C1N2C(=O)CC2S(=O)(=O)C1(C)C` (configuration not stated): the Potency entry is “inactive”.

`C[C@@H]1CCC[C@H](C)N1CCCC(O)(c1ccccc1)c1ccccn1` (some centres not stated): the Potency entry is “inactive”.

For the compound `CC(NC(CCc1ccccc1)C(=O)O)C(=O)N1C(=O)N(C)CC1C(=O)O` (configuration not stated), the Potency result is “inactive”.

For `CCc1cc2cc(OC)c(OC)cc2c(Cc2ccccc2)n1`, the Potency is 23.7 µM (active).

In the case of `Nc1c2ccccc2nc2ccccc12`, the Potency is 3.76 µM (active).

Turning to `O=C1CCCc2c(O)cccc21`, the Potency entry is “inactive”.

Turning to `COC(=O)c1cc(S(N)(=O)=O)ccc1OC`, the Potency entry is “inactive”.

In the case of `Cc1ccc(Cl)c(OCC(O)CNC(C)(C)C)c1` (configuration not stated), the Potency entry is “inactive”.

On to `O=C(O)c1ccccc1Nc1cc(Cl)ccc1C(=O)O`, for which the Potency result was “inactive”.

For the compound `CC[C@@]1(O)C(=O)OCc2c1cc1n(c2=O)Cc2c-1nc1ccccc1c2/C=N/OC(C)(C)C`, the Potency entry is “inactive”.

On to `CC(CC(C#N)(c1ccccc1)C(C)C)N(C)C` (configuration not stated), for which the Potency entry is “inactive”.

In the case of `Nc1ccc(C(=O)OCC(O)CO)cc1` (configuration not stated), the Potency entry is “inactive”.

`CC(NCCC(c1ccccc1)c1ccccc1)c1ccccc1` (configuration not stated): the Potency is 18.8 µM (active).

In the case of `Cc1cc(O)c2c(O)c3c(O)cccc3cc2c1`, the Potency entry is “inactive”.

Turning to `CCCCNc1ccc(C(=O)OCCN(CC)CC)cc1`, the Potency result is “inactive”.
